Activity calls are given as the source filed them. How the source made its calls: active means hit-call score of the fitted dose curve at least 0.9, where 1 is the maximum; inactive means score below 0.9.

Settings in all cases: mRNA level, 48 h; actives raise or lower the signal
Read-out in assay [1]: Glutathione S-transferase M3 (GSTM3), GSTM3 (gene 2947)
The assay is described as follows: LTEA_HepaRG_GSTM3: Life Technologies and Expression Analysis (LTEA) Assay for Glutathione S-transferase M3 (GSTM3) using HepaRG (AID 2283501). An outline of the steps: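 qRT-PCR read-out of GSTM3 transcript, normalized to three housekeeping genes, from human HepaRG cells after 48 h chemical exposure. Eight-point half-log series, top 100 uM, 0.5% DMSO vehicle; gain or loss fitted relative to DMSO baseline.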

Read-out in assay [2]: Heat shock 70 kDa protein 1 (HSPA1A), gene 3303
Briefly: LTEA_HepaRG_HSPA1A: Life Technologies and Expression Analysis (LTEA) Assay for Heat shock 70 kDa protein 1 (HSPA1A) using HepaRG (AID 2283502). The essentials:
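HSPA1A expression measured by qRT-PCR with ACTB/GAPDH/POLR2A normalization; curves fitted in both directions relative to DMSO vehicle. Exposure: 48 h in HepaRG cells, duplicate 8-point half-log series from 100 uM, 0.5% DMSO, serum-free induction medium.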

Read-out in assay [3]: Hypoxia-inducible factor 1-alpha (Homo sapiens) (UniProt Q16665)
Briefly: LTEA_HepaRG_HIF1A: Life Technologies and Expression Analysis (LTEA) Assay for Hypoxia-inducible factor 1 (HIF1A) Trancription factor using HepaRG (AID 2283503). The essentials:
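HIF1A transcript level read by qRT-PCR (ACTB, GAPDH, POLR2A normalization) after 48 h chemical exposure of HepaRG cultures. Eight half-log concentrations, top 100 uM, 0.5% DMSO vehicle, duplicates; bidirectional curve fit against DMSO baseline.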

Read-out in assay [4]: 3-Hydroxy-3-Methylglutaryl-CoA Synthase 2 (HMGCS2), HMGCS2 (gene 3158)
The assay is described as follows: LTEA_HepaRG_HMGCS2: Life Technologies and Expression Analysis (LTEA) Assay for 3-Hydroxy-3-Methylglutaryl-CoA Synthase 2 (HMGCS2) using HepaRG (AID 2283504). The essentials: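 qRT-PCR read-out of HMGCS2 transcript, normalised to three housekeeping genes, in HepaRG cells after 48 h chemical exposure. Eight-point curves from 100 uM, half-log dilutions, 0.5% DMSO vehicle; gain or loss fitted relative to DMSO baseline.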

Read-out in the next assay: HGF (gene 3082)
The assay is described as follows: LTEA_HepaRG_HGF: Life Technologies and Expression Analysis (LTEA) Assay for Hepatocyte Growth Facto (HGF) using HepaRG (AID 2283505). The essentials:
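HepaRG, 48 h dosing, 8-pt half-log series from 100 uM in 0.5% DMSO, duplicates. Readout: TaqMan qRT-PCR of HGF mRNA, housekeeping-normalized; bidirectional curve fit vs DMSO baseline.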

Read-out in assay [5]: Insulin Like Growth Factor 1 (IGF1), IGF1 (gene 3479)
The assay is described as follows: LTEA_HepaRG_IGF1: Life Technologies and Expression Analysis (LTEA) Assay for Insulin Like Growth Factor 1 (IGF1) using HepaRG (AID 2283506). An outline of the steps: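 Expression measured by TaqMan qRT-PCR on a Fluidigm array, with three housekeeping genes for normalisation, after 48 h treatment of HepaRG cells. Top concentration 100 uM with half-log steps, 0.5% DMSO vehicle, bidirectional fit.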

Read-out in assay [6]: Intercellular Adhesion Molecule 1 (ICAM1), ICAM1 (gene 3383)
Briefly: LTEA_HepaRG_ICAM1: Life Technologies and Expression Analysis (LTEA) Assay for Intercellular Adhesion Molecule 1 (ICAM1) using HepaRG (AID 2283507). The essentials:
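HepaRG, 48 h exposure, 8-pt half-log series from 100 uM, 0.5% DMSO vehicle, duplicates. Readout: TaqMan qRT-PCR mRNA, housekeeping-normalized (ACTB/GAPDH/POLR2A). Bidirectional curve fit vs DMSO baseline.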

Read-out in assay [7]: Insulin-like growth factor-binding protein 1 (IGFBP1), IGFBP1 (gene 3484)
The assay is described as follows: LTEA_HepaRG_IGFBP1: Life Technologies and Expression Analysis (LTEA) Assay for Insulin-like growth factor-binding protein 1 (IGFBP1) using HepaRG (AID 2283508). The essentials:
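qRT-PCR mRNA read-out (TaqMan, Fluidigm array), normalised to three housekeeping genes; HepaRG cells, 48 h exposure, 8-pt half-log series from 100 uM, 0.5% DMSO vehicle; bidirectional curve fit vs DMSO baseline.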

Read-out in assay [8]: Interleukin 6 (IL6), IL6 (gene 3569)
Briefly: LTEA_HepaRG_IL6: Life Technologies and Expression Analysis (LTEA) Assay for Interleukin 6 (IL6) using HepaRG (AID 2283509). An outline of the steps: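 Changes in IL6 mRNA, up or down relative to 0.5% DMSO controls, were derived from concentration-response curves in human HepaRG cells treated for 48 h at up to 100 uM, with ACTB, GAPDH and POLR2A as normalizers.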

Read-out in assay [9]: Interleukin 6 Receptor (IL6R), IL6R (gene 3570)
The assay is described as follows: LTEA_HepaRG_IL6R: Life Technologies and Expression Analysis (LTEA) Assay for Interleukin 6 Receptor (IL6R) using HepaRG (AID 2283510). The essentials:
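IL6R transcript level by qRT-PCR after 48 h chemical exposure (8-point, half-log, max 100 uM, 0.5% DMSO vehicle) of HepaRG cells in serum-free induction medium. Normalized to three housekeeping genes; curves fitted in both directions relative to DMSO.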

Read-out in assay [10]: Potassium channel subfamily K member 1 (KCNK1), KCNK1 (gene 3775)
The assay is described as follows: LTEA_HepaRG_KCNK1: Life Technologies and Expression Analysis (LTEA) Assay for Potassium channel subfamily K member 1 (KCNK1) using HepaRG (AID 2283511). An outline of the steps:
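Human HepaRG cultures receive test chemicals for 48 h in 0.5% DMSO, top concentration 100 uM with half-log dilutions. Induction or suppression of KCNK1 mRNA relative to DMSO is derived by bidirectional fitting of qRT-PCR data.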

Read-out in assay [11]: Keratin 19 (KRT19), KRT19 (gene 3880)
Briefly: LTEA_HepaRG_KRT19: Life Technologies and Expression Analysis (LTEA) Assay for Keratin 19 (KRT19) using HepaRG (AID 2283512). An outline of the steps:
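HepaRG, 48 h chemical exposure, 8-pt half-log CRC from 100 uM, 0.5% DMSO vehicle, duplicates. Readout: TaqMan qRT-PCR of KRT19 mRNA, housekeeping-normalized (ACTB/GAPDH/POLR2A). Bidirectional fit vs DMSO baseline.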

Read-out in assay [12]: JUN Transcription Factor, JUN (gene 3725)
Briefly: LTEA_HepaRG_JUN: Life Technologies and Expression Analysis (LTEA) Assay for JUN Transcription Factor using HepaRG (AID 2283513). The essentials:
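mRNA measured by TaqMan qRT-PCR after 48 h chemical exposure of HepaRG cultures; normalization to three housekeeping genes. Duplicate eight-point half-log curves from 100 uM in 0.5% DMSO; gain or loss fitted against DMSO baseline.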

Read-out in assay [13]: MicroRNA 122 (MIR122), gene 406906
Briefly: LTEA_HepaRG_MIR122: Life Technologies and Expression Analysis (LTEA) Assay for MicroRNA 122 (MIR122) using HepaRG (AID 2283516). Further: the transcript read is the microRNA miR-122. The essentials: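 Expression measured by microfluidic qRT-PCR with three housekeeping genes for normalisation, after 48 h treatment of HepaRG cultures. Eight concentrations (top 100 uM, half-log steps, 0.5% DMSO vehicle) in duplicate; gain or loss fitted relative to vehicle.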

Read-out in assay [14]: matrix metalloproteinase-10 (MMP10), MMP10 (gene 4319)
The assay is described as follows: LTEA_HepaRG_MMP10: Life Technologies and Expression Analysis (LTEA) Assay for matrix metalloproteinase-10 (MMP10) using HepaRG (AID 2283517). An outline of the steps: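 In differentiated HepaRG cultures kept in 0.5% DMSO, test chemicals act for 48 h over an eight-point range with a top dose of 100 uM. Expression is then quantified by TaqMan RT-PCR against ACTB, GAPDH and POLR2A.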

Read-out in a further assay: MYC, MYC (gene 4609)
The assay is described as follows: LTEA_HepaRG_MYC: Life Technologies and Expression Analysis (LTEA) Assay for MYC using HepaRG (AID 2283518). An outline of the steps: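 qRT-PCR read-out of MYC transcript (Fluidigm TaqMan, housekeeping-normalized) after 48 h chemical exposure of HepaRG cells; eight concentrations, top 100 uM, half-log steps. Bidirectional curve fitting against 0.5% DMSO vehicle baseline.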

Read-out in assay [15]: matrix metalloproteinase-3 (MMP3), MMP3 (gene 4314)
Briefly: LTEA_HepaRG_MMP3: Life Technologies and Expression Analysis (LTEA) Assay for matrix metalloproteinase-3 (MMP3) using HepaRG (AID 2283519). An outline of the steps: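 Human liver HepaRG cultures received chemicals (top concentration 100 uM, 0.5% DMSO) for 48 h in duplicate. MMP3 mRNA induction or loss was then assessed via TaqMan qRT-PCR with housekeeping-gene normalisation.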

Read-out in assay [16]: Paternally Expressed 10 (PEG10), PEG10 (gene 23089)
Briefly: LTEA_HepaRG_PEG10: Life Technologies and Expression Analysis (LTEA) Assay for Paternally Expressed 10 (PEG10) using HepaRG (AID 2283520).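 On AC50: differentiated HepaRG human liver cells in serum-free induction medium with 0.5% DMSO; PEG10 transcript by qRT-PCR normalised to ACTB GAPDH and POLR2A.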 The essentials: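 PEG10 transcript measured by Fluidigm qRT-PCR, normalized to three housekeeping genes, in HepaRG cells treated 48 h (highest 100 uM, half-log steps, 0.5% DMSO vehicle). Cells plated 48 h before switching to serum-free induction medium.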

Read-out in assay [17]: Lipase C (LIPC), LIPC (gene 3990)
The assay is described as follows: LTEA_HepaRG_LIPC: Life Technologies and Expression Analysis (LTEA) Assay for Lipase C (LIPC) using HepaRG (AID 2283514). An outline of the steps: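 In this multiplexed gene-expression screen, human HepaRG cultures received test chemicals for 48 h across eight concentrations with 100 uM highest, in duplicate. Values reflect LIPC mRNA induction or suppression versus DMSO vehicle, from normalized qRT-PCR.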

Sequence of Hypoxia-inducible factor 1-alpha (Homo sapiens) (Q16665 whole entry, looked up): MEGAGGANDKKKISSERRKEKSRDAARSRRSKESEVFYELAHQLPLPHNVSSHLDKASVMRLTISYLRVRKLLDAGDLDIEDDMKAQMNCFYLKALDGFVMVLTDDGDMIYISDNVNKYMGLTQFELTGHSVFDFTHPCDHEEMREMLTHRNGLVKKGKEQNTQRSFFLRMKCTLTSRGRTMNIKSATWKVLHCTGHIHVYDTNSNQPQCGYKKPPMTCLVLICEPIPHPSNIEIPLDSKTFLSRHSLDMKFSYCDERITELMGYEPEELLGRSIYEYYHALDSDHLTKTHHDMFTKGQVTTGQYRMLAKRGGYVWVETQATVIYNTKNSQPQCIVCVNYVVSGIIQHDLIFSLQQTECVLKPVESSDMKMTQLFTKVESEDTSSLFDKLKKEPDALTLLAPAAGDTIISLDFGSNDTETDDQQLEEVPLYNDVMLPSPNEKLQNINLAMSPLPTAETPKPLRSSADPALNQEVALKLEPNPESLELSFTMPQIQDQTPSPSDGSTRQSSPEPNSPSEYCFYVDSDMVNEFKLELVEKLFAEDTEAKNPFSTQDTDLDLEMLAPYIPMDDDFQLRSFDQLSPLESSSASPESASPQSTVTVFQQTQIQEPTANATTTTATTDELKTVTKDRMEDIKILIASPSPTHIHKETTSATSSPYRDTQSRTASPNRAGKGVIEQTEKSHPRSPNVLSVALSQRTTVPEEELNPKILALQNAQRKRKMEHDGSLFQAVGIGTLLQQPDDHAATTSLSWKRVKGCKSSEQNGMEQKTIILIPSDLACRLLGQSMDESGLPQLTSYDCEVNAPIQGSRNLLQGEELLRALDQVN

Turning to `Nc1ccc(Cl)cc1`, the call (in [1]; in assay [2]; in assay [3]; in assay [4]; with HGF (gene 3082); in assay [5]) was inactive. In addition, the outcome in assay [6], in assay [7], in [8], in assay [9], in assay [10] and in [11] was inactive. Also, the outcome is “inactive” in assay [12]; “inactive” in assay [13]; “inactive” in assay [14]; “inactive” with MYC, MYC (gene 4609); “inactive” in assay [15]; “inactive” in assay [16].

For the molecule `Cc1ccc([N+](=O)[O-])cc1C`, the result (in [1]; in assay [2]; in [3]; in assay [4]; in the assay with HGF (gene 3082); in [5]) was inactive. Besides, the result in [6], in assay [7], in assay [8], in assay [9], in [10] and in [11] was inactive. Also, the outcome was “inactive” in assay [12]; “inactive” in [13]; “inactive” in assay [14]; “inactive” with MYC, MYC (gene 4609); “inactive” in assay [15]; “inactive” in assay [16].

As to `c1ccc2c(c1)Nc1ccccc1S2`, the call (in assay [1]; in assay [2]; in assay [3]; in assay [4]; with HGF (gene 3082); in assay [6]) was inactive. Besides, the result in assay [7], in [8], in assay [9], in [10], in assay [12] and in [13] was inactive. In addition, the outcome in [14] was “inactive”; in the assay with MYC, MYC (gene 4609), “inactive”; in [15], “inactive”. Besides, the concentration at half-maximal activity (AC50) in assay [5] was 50 µM (active); in assay [11] it was 41.5 µM (active); in assay [16] it was 77.1 µM (active).

Regarding `CCOC(=O)c1ccccc1C(=O)OCC`, the call (in assay [1]; in assay [2]; in assay [3]; in [4]; with HGF (gene 3082); in [5]) was inactive. For the same molecule, the outcome in [6], in assay [7], in [8], in assay [9], in assay [10] and in [11] was inactive. Moreover, the outcome in assay [12] was “inactive”; in assay [13], “inactive”; in assay [14], “inactive”; with MYC, MYC (gene 4609), “inactive”; in [15], “inactive”; in assay [16], “inactive”.

Consider `[N-]=[N+]=[N-]`, for which the call (in assay [1]; in [2]; in assay [3]; with HGF (gene 3082); in assay [6]; in [9]) was inactive. Moreover, the molecule was classed as inactive in [10], in assay [12], in [13], in assay [14], in assay [15] and in [16]. The AC50 in assay [4] was 77 µM (active); in assay [5], 68.6 µM (active); in assay [7], 86.4 µM (active); in assay [8] it was 93.6 µM (active); in assay [11] it was 64.8 µM (active); in assay [17], 81.1 µM (active). In addition, in the assay with MYC, MYC (gene 4609), the AC50 is 80 µM (active).

For the origin of these results see PubChem BioAssay (EPA / NIEHS).
